Screening results deposited in PubChem BioAssay by National Center for Advancing Translational Sciences (NCATS).
Hits are enriched below; roughly 2.2% of the tested compounds scored in any of these assays.
FUS suppressor: rescues growth of FUS-expressing yeast; S. cerevisiae FUS-expressing, growth rescue, OD600, 24 h; Potency, µM (doses to about 76.6 µM), usual class: activators; 0.24% of 390,000 active; note: nearly all actives have a fitted effect of over 55% in size
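Toxicity suppression screen in FUS-yeast. Cells induced with 2% galactose, starting OD 0.005, treated 24hr at 30C with compounds at multiple final concentrations; growth by OD600.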
aSyn yeast inh: rescues yeast growth from alpha-synuclein toxicity | Yeast expressing alpha-synuclein, growth rescue, BacTiter-Glo, 24 h | Potency, µM (top dose mostly 46.1 µM), most hits filed as activators | 0.14% of 370,000 active; note: nearly all actives have a fitted effect of over 65% in size
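Readout is rescue of growth in alpha-synuclein-expressing yeast, so inhibitors of toxicity appear as activators. Growth after 24 hr at 30 deg C in galactose medium is quantified by luminescence.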
TDP43 rescue: inhibitors of TDP-43 toxicity in yeast; Potency, µM (highest dose often 46.1 µM), actives largely listed as activators; 1.8% of 410,000 active; TDP-43 expressing yeast growth rescue, BacTiter-Glo, 24 h; note: nearly all actives have a fitted effect of over 50% in size
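Yeast expressing TDP-43 (pregrown in raffinose, seeded at OD600=0.02 in galactose medium) exposed to compounds 24 hr at 30 deg C. Growth read by BacTiter-Glo luminescence; rescue of toxicity appears as increased signal.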
Mito fusion act: mitochondrial division inhibition or fusion activation; 0.23% of 320,000 active; S. cerevisiae fusion-defective mutant growth rescue, CellTiterGlo 48 h; AID 485298; Potency, µM (highest dose often 46.1 µM), actives largely listed as activators; note: nearly all actives have a fitted effect of over 45% in size
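Compounds are tested for their ability to restore growth of mitochondrial fusion-defective yeast strains at non-permissive 37C in YPEG medium over 48 hours. Viability is quantified by luciferase luminescence.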
Abeta yeast res: compounds reversing amyloid beta toxicity in yeast; 0.063% of 410,000 active; Potency, µM (highest dose often 46.1 µM), usual class: activators; yeast expressing A-beta42, growth rescue, OD600, 48 h; response scale: 0% DMSO, 100% iron-clioquinol control; AID 1347071; note: nearly all actives have a fitted effect of over 55% in size
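Yeast A-beta toxicity model in growth medium with pinned compounds, 48 h at 30 C; growth read as absorbance at 600 nm. Normalized to FeCl3/clioquinol equimolar mix (positive) and DMSO (negative).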
Large screens that a line does not name were inactive; ! = repeats disagree. Calls come from the whole dose curve; as a rule, active = well fitted curve in the direction sought with a large enough effect; inconclusive = small, poorly fitted or top-dose-only effect, or another doubt; inactive = no such curve, though single readings can be large; an effect the other way counts as inactive or inconclusive.

Fc1ccc2cc(-c3ccsc3)ncc2c1	none (no result: Mito fusion act)
COc1ccc(S(=O)(=O)NC(=O)C2(C)CCN2C(=O)Cc2cc(F)ccc2F)cc1 (configuration not stated)	none (no result: Mito fusion act)
Cc1c(C(=S)Nc2ccccc2)cnn1-c1ccccc1	TDP43 rescue 16µM (no result: FUS suppressor)
O=C1C=Cc2cccc3ccc(O)c1c23	aSyn yeast inh 35µM (no result: Mito fusion act)
O=c1oc2cc(O)ccc2cc1-c1ccccc1	TDP43 rescue 16µM (no result: Abeta yeast res)
O=[N+]([O-])/C=C/c1cn(Cc2ccccc2)c2ccccc12	TDP43 rescue 10µM
CCN(CC)c1nc(NN)nc(Nc2ccc(C)c(Cl)c2)n1	TDP43 rescue 13µM, Abeta yeast res inconclusive (no result: Mito fusion act)
c1coc(CNc2ncnc3sc4c(c23)CCCCC4)c1	TDP43 rescue 13µM
CN1/C(=C\C(=O)CSc2cccc[n+]2[O-])C(C)(C)c2ccccc21	TDP43 rescue inconclusive
COc1ccccc1CNC(=O)COc1ccc(C)cc1	TDP43 rescue 11µM
CCOc1c(Br)cc(C(N)=O)cc1OCc1ccccc1	Mito fusion act 11µM
c1ccc(-c2c(-c3ccccc3)n(Cc3ccco3)c3ncnc(NCCCn4ccnc4)c23)cc1	aSyn yeast inh inconclusive, TDP43 rescue inconclusive
Cc1ccc(NC(=O)c2sc3ncnc(N4CCN(c5ccccn5)CC4)c3c2C)c(C)c1	Mito fusion act 13µM
COc1ccccc1/C=N/NC(=O)c1ccccc1Cl	none
CC(C)(Oc1ccc(Cl)cc1)C(=O)NNC(=O)c1ccc(Br)o1	TDP43 rescue 14µM
O=C(NCc1ccc2c(c1)OCO2)C12CN(Cc3ccccc3)CC1C(c1cccc([N+](=O)[O-])c1)=NO2 (configuration not stated)	FUS suppressor 28µM
Cc1ccc(CONS(=O)(=O)c2cc(C)ccc2C)cc1	TDP43 rescue 32µM, Mito fusion act inconclusive
Fc1ccc(CSc2nnc(-c3cccnc3)o2)cc1	TDP43 rescue inconclusive
Cc1nc2ccccn2c1C(=O)NC1CCCc2ccccc21 (configuration not stated)	none
Cc1ccc(Nc2nc(Cl)c(C=O)s2)cc1Cl	none
COC(=O)C(Cc1cnc(Cl)s1)(C(=O)OC)c1ccc([N+](=O)[O-])cc1[N+](=O)[O-]	none
Fc1cccc(Cn2ccc(-c3ccc4c(c3)OCO4)n2)c1	TDP43 rescue 13µM
CCc1cc(=O)oc2cc(C)c(CN3CCCC(C)C3)c(O)c12 (configuration not stated)	FUS suppressor 7.1µM
CCCOc1cccc(C(=O)N(Cc2ccccc2)C2CCS(=O)(=O)C2)c1 (configuration not stated)	none
Cc1cccc(N2CCN(C(=O)C3CCN(S(=O)(=O)c4cccc5cccnc45)CC3)CC2C)c1 (configuration not stated)	FUS suppressor 22µM
CCN(CC)c1nc(N)c2c(N)n(-c3ccccc3C)c(=S)c(C#N)c2c1C#N	FUS suppressor 28µM, Mito fusion act inconclusive
Cc1ccn2c(c1)nc(=O)c1cc(S(=O)(=O)N3CCCCC3)c(Cl)cc12	aSyn yeast inh inconclusive (no result: Mito fusion act)
O=C(CCn1c(=O)oc2ccccc21)Nc1nc2ccccc2s1	TDP43 rescue 28µM
Oc1ccc(C2C[C@H]3CC[C@@H]2C3)cc1O (some centres not stated)	TDP43 rescue 14µM, Abeta yeast res inconclusive
CCN1C(=NCc2cccc(C(F)(F)F)c2)N[C@@H](c2cccc(C(F)(F)F)c2)C(C(=O)OC)=C1C	none (no result: FUS suppressor, TDP43 rescue, Mito fusion act, Abeta yeast res)
COc1ccc(/C=C2\C(=O)ON=C2c2ccccc2)cc1OC	aSyn yeast inh inconclusive, TDP43 rescue inconclusive
O=C(Nc1cccc(Cl)c1)OC1CCC12CCC(c1ccccc1)CC2 (configuration not stated)	none (no result: aSyn yeast inh, TDP43 rescue, Mito fusion act, Abeta yeast res)
Cc1cccc(N2CCN(C(=O)c3cc4ccc5cccnc5c4[nH]3)CC2C)c1 (configuration not stated)	FUS suppressor inconclusive, TDP43 rescue 8.9µM (no result: aSyn yeast inh, Mito fusion act)
COC(=O)C1(C)CN(S(=O)(=O)c2ccc(C)cc2)c2cc(OC)ccc2C1=O (configuration not stated)	Mito fusion act 14µM (no result: FUS suppressor)
CC(=O)/C(=N/Nc1cccc(Cl)c1)N1CCOCC1	TDP43 rescue 18µM
O=C(NCCOc1ccccc1Cl)C(=O)c1c[nH]c2ccccc12	TDP43 rescue 11µM
COc1ccc(CCNC(=O)c2ccc3c(Cl)c4c(nc3c2)CCCC4)c(OC)c1	TDP43 rescue 35µM (no result: aSyn yeast inh, Mito fusion act)
CCOC(=O)Cn1c2ccc(C)cc2c2nc(C)sc21	TDP43 rescue 16µM
COc1ccc(NC(=O)c2cc(S(=O)(=O)N3CCCCC3)ccc2C)cc1S(=O)(=O)N1CCOCC1	none (no result: Mito fusion act)
CN(c1ccccc1)c1cc(Br)nc(Br)c1	TDP43 rescue 14µM (no result: Mito fusion act)
Nc1c(-c2ccccc2)cnn1-c1cccc(Cl)c1	TDP43 rescue 16µM
O=C(COC(=O)c1ccc(-c2ccc([N+](=O)[O-])cc2)o1)NC(=O)NC1CCCCC1	Abeta yeast res inconclusive (no result: FUS suppressor)
CC(C)C(Cl)=NOC(=O)Nc1ccc(F)cc1	TDP43 rescue 13µM (no result: FUS suppressor, Mito fusion act)
COCc1cc(C)nc2sc(C(=O)Nc3cc(C)ccc3F)c(N)c12	TDP43 rescue inconclusive (no result: aSyn yeast inh, Mito fusion act)
COc1cccc(NC(=O)CN(C)C(=O)c2cccc(NS(=O)(=O)c3ccccc3)c2)c1	FUS suppressor inconclusive
c1ccc(CSc2nnc(-c3cccnc3)o2)cc1	TDP43 rescue 14µM
Cc1ccc(C(=O)Nc2nnc(-c3ccco3)o2)cc1	none
CCC1=Nc2cc(C(=O)NCc3ccco3)ccc2Sc2ccccc21	TDP43 rescue inconclusive, Mito fusion act inconclusive
COc1ccccc1CCNC(=O)C(=O)NCC(c1ccc2c(c1)OCO2)N1CCOCC1 (configuration not stated)	none (no result: aSyn yeast inh, Mito fusion act)
c1ccc(-c2nnc(N3CCN(c4ccccc4)CC3)nc2-c2ccccc2)cc1	none
COc1ccccc1Nc1cc(C)nc2nc(-c3ccccc3)nn12	TDP43 rescue 13µM (no result: aSyn yeast inh, Mito fusion act)
Cc1cc(=O)oc2cc(O)cc(O)c12	none (no result: Mito fusion act)
CC(C)c1ccc(CNC(=O)C2CCCN2S(=O)(=O)c2ccccc2)cc1 (configuration not stated)	none
